MazEF act = MazEF (E. coli) toxin RNase activation; P0AE70; FAM/BHQ RNA-DNA oligo cleavage fluorescence, 5 h; activation, % at 20 µM; hit rate 0.32% among 350,000; AID 504720; in the data active = activation above about 50%
TcdB inh = blocks C. difficile toxin B glycohydrolase activity. P18177. TcdB glycohydrolase enzymatic assay, plate reader. inhibition, % at 9.99 µM. hit rate 0.24% among 350,000. AID 652162; in the data active = inhibition above about 10%
Mtb UGM inh = Mtb UDP-galactopyranose mutase inhibition. P9WIQ1. purified UGM, fluorescence polarization probe displacement. inhibition, % at 10 µM. hit rate 0.06% among 320,000. AID 504406; in the data active = inhibition above about 10%, passing the limit was not always enough
Rv3671c inh = Rv3671c (M. tuberculosis) protease inhibition. hit rate 0.048% among 320,000. P9WHR9. inhibition, % at 5.96 µM; in the data active = inhibition above about 38%;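 also: extracellular domain of Rv3671c used as enzyme; 0% = enzyme with DMSO and 100% = no enzyme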
Mtb betalactam = beta-lactam sensitization of Mtb H37Rv; hit rate 0.27% among 330,000; inhibition, % at 25 µM; M. tuberculosis H37Rv growth with meropenem, percent inhibition; call rule not given here;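 also: growth measured after seven days incubation then overnight dye step; 0% = bacteria only wells and 100% = bacteria with antibiotic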
RecA splice inh = inhibitors of M. tuberculosis RecA intein splicing; inhibition, % (no concentration beside the values); cell-free RecA intein splicing, fluorescence; AID 2221; hit rate 0.75% among 290,000; P9WHJ3; in the data active = inhibition above about 30%;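 also: 0% = vehicle wells and 100% = reference inhibitor control wells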
Active calls of the source: *; i = inactive; ? = inconclusive; · = no result given; + = active, no number. The list is not random: actives were taken first. Their share in the collection is about 0.97%.

SMILES	MazEF act	TcdB inh	Mtb UGM inh	Rv3671c inh	Mtb betalactam	RecA splice inh
Cn1nnnc1Sc1ncnc2scc(-c3ccc(Cl)cc3)c12	3	0	5	-2	63	·
C[C@@H]1CN([C@@H](C)CO)C(=O)c2cc(NC(=O)Cn3cnnn3)ccc2O[C@H]1CN(C)S(C)(=O)=O	·	0	·	·	·	·
O=C(Nc1nnc(C(F)(F)F)s1)c1ccc(Br)s1	-1	17*	-1	-5	41	-4
COC(=O)Cc1[nH]nc2c1C(c1cccc(OC)c1OC)C(C#N)=C(N)O2 (configuration not stated)	11	·	2	6	-8	·
COC(=O)C1=C(C)OC(N)=C(C#N)C1c1c(C)nn(-c2ccccc2)c1Cl (configuration not stated)	3	·	1	-10	-3	5
O=C(C[C@H]1CC[C@H]2[C@@H](COC[C@@H](O)CN2C(=O)C2CCOCC2)O1)NCc1ccncc1	·	0	·	·	·	·
COc1cc(/C=N/NC(=O)C2(O)c3ccccc3-c3ccccc32)ccc1O	5	10*	2	-11	-2	-12
CCCC#Cc1cnc2c(c1)C(=O)N([C@H](C)CO)C[C@@H](C)[C@H](CN(C)Cc1ccc(F)cc1)O2	·	1	·	·	·	·
CCCCn1c(=O)[nH]c(=O)c2c1nc(-c1cccc(OC)c1)n2C	-36	0	1	5	0	0
O=c1cc(C2CCCCC2)[nH]c(=O)[nH]1	12	0	·	·	·	·
S=c1nc(-c2cccc(Cl)c2)[nH][nH]1	1	14*	1	-14	-2	-2
CC[N+](C)(C)CC/C=C1/c2ccccc2Sc2ccc(Cl)cc21	7	1	-1	-1	-12	14
Cc1ccc(N=Nc2c(O)n(CN3CCOCC3)c3ccccc23)cc1	57*	·	1	-20	45	3
CCOC(=O)C1CCCCC12C(C#N)=C(N)Oc1n[nH]c(C)c12 (configuration not stated)	0	·	-2	-3	1	23
CCCCn1c(O)c(N=Nc2ccccc2O)c2ccccc21	101*	1	-2	13	91	·
Cc1ccc(S(=O)(=O)Nc2ccc3c(c2)C(=O)N([C@H](C)CO)C[C@H](C)[C@H](CN(C)C(=O)CCC(F)(F)F)OCCCC[C@H](C)O3)cc1	·	1	·	·	·	·
CC(=O)NC(CSC(CC(=O)c1ccco1)c1ccc(C)cc1)C(=O)O (configuration not stated)	249*	-2	-2	8	64	3
CCOC(=O)/C(=C/C=C1\Sc2cc(C)c(C)cc2N1CC)C(C)=O	-373	0	·	·	·	1
COc1ccc(C=NNC(=O)c2cc(C)oc2C)cc1O	5	10*	0	7	2	·
O=C(CS(=O)c1ccc(C(F)(F)F)cc1[N+](=O)[O-])Oc1ccc(Cl)cc1 (configuration not stated)	-4	·	0	5	93	12
CCOc1cc2c(cc1/C=C/c1noc(C)c1[N+](=O)[O-])OC(C)C2 (configuration not stated)	370*	1	-1	-11	-3	-4
O=C1C(Cl)=C(NCCc2ccccc2)C(=O)N1CCc1ccccc1	70*	·	-1	2	-5	-124
C[C@@H]1CN([C@H](C)CO)C(=O)Cc2cc(NS(C)(=O)=O)ccc2O[C@H]1CN(C)Cc1ccc2c(c1)OCO2	·	1	·	·	·	·
O=C1CCN(S(=O)(=O)c2ccc(Cl)cc2)N1	0	·	-1	8	-4	·
CCCCN1CC[C@@H]2C=CC[C@H](C(=O)OC)[C@@H]2C1=O	80*	1	·	·	·	·
SMILES	MazEF act	TcdB inh	Mtb UGM inh	Rv3671c inh	Mtb betalactam	RecA splice inh
O=C(Nc1n[nH]c(=S)s1)c1ccco1	2	9	2	7	-5	-1
CCCCCn1nc(-c2ccccc2)c2nc3ccccc3nc21	-900	·	38*	-2	-3	-56
Cc1ccc(/C=C2\SC(=S)N(CCC(=O)Nc3cccnc3)C2=O)cc1	82*	1	2	0	?	0
Cc1ccccc1C1C(C#N)=C2N=C(N)c3c(sc4c3CCCCC4)N2C2=C1C(=O)CC(C)(C)C2 (configuration not stated)	165*	·	1	-2	88	0
Cc1ccc(C)c(N2CCN(C(=O)c3cc4ccccn4n3)CC2)c1	-153	·	27*	4	7	-9
COc1ccc(S(=O)(=O)N2CCC[C@H]2C(=O)N2CCC[C@H]2C(=O)NCc2ccncc2)cc1C	·	10*	·	·	·	·
N#CC(C#N)=C1C=C2C=C(N3CCCCCC3)CCC2CC1 (configuration not stated)	-680	0	·	·	·	·
Cc1ccc(NC(=O)/C(C#N)=C/c2ccc(C)s2)c(C)c1	190*	·	13*	-20	0	-1
COc1ccc(S(=O)(=O)N(C)C[C@H]2Oc3c(NC(=O)C4CCOCC4)cccc3C(=O)N([C@H](C)CO)C[C@@H]2C)cc1	·	0	·	·	·	·
CCCOc1ccc(N)cc1N	5	·	6	-43	25	30*
Cc1ccc(S(=O)(=O)Oc2ccccc2/C=C2/SC(=O)NC2=O)cc1	-9	10*	3	4	20	·
Cc1noc(C)c1NC(=O)Nc1ccc2c(c1)C(=O)N([C@H](C)CO)C[C@H](C)[C@@H](CN(C)Cc1ccc(C(=O)Nc3ccccc3N)cc1)O2	·	-1	·	·	·	·
COc1ccc(OC)c(NC(=O)c2ccc3c(=O)n(CCc4ccccc4)c(=S)[nH]c3c2)c1	52*	1	·	-2	-9	-1
CCOc1cc(/C=C2/SC(=S)N(CC3CCCO3)C2=O)ccc1O (configuration not stated)	+	0	-2	-18	5	-1
CCNC(=O)C[C@@H]1CC[C@H]2[C@H](COc3ccc(NC(=O)Nc4ccc(F)cc4)cc3C(=O)N2C)O1	·	-1	·	·	·	·
O=C(CC(=O)N/N=C/c1c(F)cccc1Cl)NCc1ccccc1	7	2	0	0	2	3
Cc1ccc(NC(=O)c2cc(C)on2)cc1	3	·	-1	7	-4	0
O=C(NC(=C(Cl)Cl)S(=O)(=O)c1ccc(Cl)cc1)c1ccccc1	3	2	0	2	0	30*
CC(C)NC(=O)Nc1ccc2c(c1)C(=O)N([C@@H](C)CO)C[C@H](C)[C@H](CN(C)S(=O)(=O)c1ccc(F)cc1)O2	·	0	·	·	·	·
Oc1c(Cl)cc(Cl)cc1/C=C/c1ccc2cccc(O)c2n1	-9	1	-1	-10	49	8
Cn1nc(-c2ccc(C(=O)Nc3cccc(Cl)c3)cc2)c2ccccc2c1=O	101*	·	1	-14	5	2
CC[n+]1c(/C=C2\Sc3ccccc3N2C)ccc2cccc(C)c21	106*	4	·	·	·	5
FC(F)(F)c1ccc(C2[C@H]3CN(Cc4cccnc4)[C@H](c4ccccc4)C34CC2(c2cccnc2)C4)cc1 (some centres not stated)	-5	1	2	-12	98	40*
CC(=O)N1CC(=O)N2[C@H](C1)[C@@H](c1ccc(-c3ccc(C#N)cc3)cc1)[C@@H]2CO	·	-1	·	·	·	·
CCCC1C2CN(C(C)C)CC=C2C(C#N)=C(N)C1(C#N)C#N (configuration not stated)	-33	·	13*	8	-3	-100

Screening data from PubChem.
